Test: binders of probe aFSTL3 on microarray, primary screen, stem cell growth factor project, biochemical, small-molecule microarray, fluorescence 635/667 (AID 1064);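 note: measures binding of the biotinylated anti-FSTL3 antibody to printed compounds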
Settings: higher = more signal

Row | Structure (SMILES) | composite z-score
1 | Cc1ccc(S(=O)(=O)N2[C@@H](c3ccccc3)C(C(=O)O)=CC[C@H]2c2ccccc2)cc1 | -0.0332
2 | CC[C@H]1C2=C3C(CC[C@H]4C(OC)OC[C@](C)([C@@H]34)N(C(=O)OC(C)(C)C)C2)C(CO)C1CO (stereo not given in full) | 1.21
3 | C=CCN1C(=O)[C@@]2(O[C@@H](CCn3cc([C@H](O)c4ccccc4)nn3)[C@H]([Si](C)(C)c3ccc(OC)cc3)[C@H]2C)c2cc(N3CCOC3=O)ccc21 | 0.228
4 | CO[C@@H]1COC(=O)CC=C[C@@H](C)[C@H](OC)COC(=O)CC=C[C@H]1C | -0.762
5 | CCCC[C@H]1OB(O)C[C@H]2C1=C(COC)C[C@H]1C(=O)N(Cc3ccccc3)C(=O)[C@H]12 | -0.193
6 | C=CC[C@@]1(C(=O)N2CCOCC2)N=C(c2ccc(OCCCO)cc2)O[C@@H]1c1ccccc1 | -0.487
7 | COc1ccc([Si](C)(C)[C@@H]2[C@@H](CCO)O[C@]3(C(=O)N(Cc4ccc(NC(=O)[C@H](C)O)cc4)c4ccccc43)[C@H]2C)cc1 | 0.0169
8 | COc1ccc([Si](C)(C)[C@H]2[C@H](CC(=O)N(CCO)Cc3ccccc3)O[C@@]3(C(=O)N(C)c4ccccc43)[C@@H]2C)cc1 | -0.412
9 | NC(=O)[C@H]1[C@@H]2C(=O)O[C@@H](c3ccccc3)[C@@H](c3ccccc3)N2[C@@H](c2ccc(O)cc2)[C@]12C(=O)Nc1ccc(C#CCCO)cc12 | 0.545
10 | CO[C@H]1O[C@H](CO)[C@@H](OC(=O)Nc2ccc3c(c2)OCO3)[C@H](OC(=O)Nc2ccccc2)[C@@H]1OC(=O)Nc1ccccc1 | -0.214

From PubChem BioAssay
